Laboratory results taken from ChEMBL document CHEMBL5606458, “ASAP - ZIKV NS2B-NS3 protease fluorescence single point” (2024).
Among all 2,700 compounds or so, about 160 (5.9%) showed an effect of 50% or more. The full list was thinned out, with strong results kept by preference.

Biological target: Nonstructural protein 3 (Zika virus) (UniProt A0A024AXB9)
Sequence (A0A024AXB9 as listed by the source): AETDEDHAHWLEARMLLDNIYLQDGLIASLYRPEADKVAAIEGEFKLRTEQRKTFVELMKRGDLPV

`CCCC[C@H](NC(C)=O)C(=O)N[C@H](C(=O)NCc1ccc(C(N)=O)cc1)c1ccc(OCc2ccccc2)cc1` gave an inhibition (PRVABC59, Concentration 49.5 uM, Number of replicates 2.0, Standard deviation 2.8803277655268693 %) of 26.6%, an inhibition (PRVABC59, Concentration 99.01 uM, Number of replicates 2.0, Standard deviation 0.054514419737930774 %) of 98.6% and an inhibition (PRVABC59, Concentration 198.0 uM, Number of replicates 2.0, Standard deviation 0.07632018763310308 %) of 99.1%.
Molecule `CCCC[C@H](NC(C)=O)C(=O)N[C@H](C(=O)NCc1ccc(CN)cc1)c1ccc(OCc2ccccc2)cc1` has an inhibition (PRVABC59, Concentration 49.5 uM, Number of replicates 2.0, Standard deviation 3.0246149725930045 %) of 4.96%, an inhibition (PRVABC59, Concentration 99.01 uM, Number of replicates 2.0, Standard deviation 5.4426160865401085 %) of 91.7% and an inhibition (PRVABC59, Concentration 198.0 uM, Number of replicates 2.0, Standard deviation 0.23672907001683724 %) of 97.8%.
Molecule `CCCCCC(=O)N[C@H](C(=O)NCc1cccc(CN)c1)C1CCCCC1` has an inhibition (PRVABC59, Concentration 49.5 uM, Number of replicates 2.0, Standard deviation 0.08302069360936502 %) of -2.7%, an inhibition (PRVABC59, Concentration 99.01 uM, Number of replicates 2.0, Standard deviation 0.655862366837183 %) of -1.9% and an inhibition (PRVABC59, Concentration 198.0 uM, Number of replicates 2.0, Standard deviation 0.31962821211509684 %) of 41.3%.
In the case of `CCCC[C@H](NC(C)=O)C(=O)N[C@H](C(=O)Nc1ccc(C(N)=O)cc1)c1ccc(OCc2ccccc2)cc1`, the inhibition (PRVABC59, Concentration 49.5 uM, Number of replicates 2.0, Standard deviation 1.0117053428289626 %) is reported as -1.83%, the inhibition (PRVABC59, Concentration 99.01 uM, Number of replicates 2.0, Standard deviation 0.9364545471831264 %) is reported as 1.23% and the inhibition (PRVABC59, Concentration 198.0 uM, Number of replicates 2.0, Standard deviation 0.5455676889131452 %) is reported as 17.7%.
`COc1ccc2nc(C(F)(F)F)nc(N3CCN(c4ccc(N)nc4)CC3)c2c1` showed an inhibition (PRVABC59, Concentration 49.5 uM, Number of replicates 2.0, Standard deviation 0.8584962379889504 %) of 14.4%, an inhibition (PRVABC59, Concentration 99.01 uM, Number of replicates 2.0, Standard deviation 2.1800251715639205 %) of 28% and an inhibition (PRVABC59, Concentration 198.0 uM, Number of replicates 2.0, Standard deviation 1.6255789961308644 %) of 43.6%.
In the case of `CC(C)(CO)CN1CC[C@H](c2c[nH]c3ccccc23)C1`, the inhibition (PRVABC59, Concentration 49.5 uM, Number of replicates 2.0, Standard deviation 3.1209329969075563 %) is reported as 6.14%, the inhibition (PRVABC59, Concentration 99.01 uM, Number of replicates 2.0, Standard deviation 4.254828207009483 %) is reported as 11.2% and the inhibition (PRVABC59, Concentration 198.0 uM, Number of replicates 2.0, Standard deviation 3.604090306895346 %) is reported as 18.1%.
For `O=C(NCC1CC1)c1cc(Cl)ccc1NS(=O)(=O)c1ccc(Oc2ccccc2Cl)cc1`, the inhibition (PRVABC59, Concentration 49.5 uM, Number of replicates 2.0, Standard deviation 1.3484995448740613 %) was 43%, the inhibition (PRVABC59, Concentration 99.01 uM, Number of replicates 2.0, Standard deviation 16.06152873020096 %) was 40.6% and the inhibition (PRVABC59, Concentration 198.0 uM, Number of replicates 2.0, Standard deviation 0.4375207024201935 %) was 45.6%.
In the case of `Cc1ccc(CNC(=O)c2cc(Cl)ccc2NS(=O)(=O)c2ccc(Oc3ccccc3Cl)cc2)s1`, the inhibition (PRVABC59, Concentration 49.5 uM, Number of replicates 2.0, Standard deviation 0.2822395742136887 %) is reported as 41.1%, the inhibition (PRVABC59, Concentration 99.01 uM, Number of replicates 2.0, Standard deviation 0.310134718781715 %) is reported as 25.2% and the inhibition (PRVABC59, Concentration 198.0 uM, Number of replicates 2.0, Standard deviation 2.1364830937799217 %) is reported as -9.71%.
Work on `COC[C@@H](C)CNC(=O)c1cc(Cl)ccc1NS(=O)(=O)c1ccc(Oc2ccccc2Cl)cc1` yielded an inhibition (PRVABC59, Concentration 49.5 uM, Number of replicates 2.0, Standard deviation 0.1936300399043851 %) of 40.8%, an inhibition (PRVABC59, Concentration 99.01 uM, Number of replicates 2.0, Standard deviation 0.11978876131329876 %) of 39.9% and an inhibition (PRVABC59, Concentration 198.0 uM, Number of replicates 2.0, Standard deviation 0.12799289825703533 %) of 17.9%.
`CC(C)CNC(=O)c1cc(Cl)ccc1NS(=O)(=O)c1ccc(Oc2ccccc2Cl)cc1` was tested, and the inhibition (PRVABC59, Concentration 49.5 uM, Number of replicates 2.0, Standard deviation 0.3286348250544809 %) was 58.6%, the inhibition (PRVABC59, Concentration 99.01 uM, Number of replicates 2.0, Standard deviation 0.058762822067828895 %) was 54.7% and the inhibition (PRVABC59, Concentration 198.0 uM, Number of replicates 2.0, Standard deviation 2.167677830824169 %) was 37.6%.
Work on `O=C(O)c1cc(Cl)ccc1NS(=O)(=O)c1ccc(Oc2ccccc2Cl)cc1` yielded an inhibition (PRVABC59, Concentration 15.0 uM, Number of replicates 2.0, Standard deviation 1.019095961302742 %) of 25.6%, an inhibition (PRVABC59, Concentration 49.5 uM, Number of replicates 2.0, Standard deviation 0.595671862422896 %) of 67% and an inhibition (PRVABC59, Concentration 99.01 uM, Number of replicates 2.0, Standard deviation 0.9962463002636517 %) of 72.9%. For the same molecule, the inhibition (PRVABC59, Concentration 198.0 uM, Number of replicates 2.0, Standard deviation 0.4898259529465772 %) was 64.4%.
